Reference: PubChem BioAssay AID1159580 (chemical genetic matrix, 2015)
Where “and” joins values, the source holds several entries; their conditions need not be identical. Identical values can stand only once. In all, about 5,500 compounds went through this assay and about 2,000 (36%) were called active. About 18% were inconclusive and are not listed. Cut-off read from the data, not from the text of the source: active = normalized growth mostly below about 0.91 (no sharp cut-off); inconclusive = no clear call, values can overlap the other calls; inactive = mostly above about 0.92. The list shows a part of the results.

Assay: chemical genetic growth profiling, strain panel (AID 1159580);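 note: tested at 20 µM; growth read once vehicle control cultures reached saturation at 30 °C; 1 = growth at the plate median or of vehicle wells; lower values mean less growth of the strain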
Settings: growth OD

Measured: normalized growth

COC(=O)C1=CCCN(C)C1
inactive: S. cerevisiae deletion strains, locus YKL068W, stronger effect = lower value 0.996 | S. cerevisiae deletion strains, locus YKL085W, strain MDH1 (second series), stronger effect = lower value 0.997 | S. cerevisiae deletion strains, locus YKL085W, strain MDH1, stronger effect = lower value 0.997 | S. cerevisiae deletion strains, locus YKL160W, strain elf1, stronger effect = lower value 1.03 | S. cerevisiae deletion strains, locus YKL190W, strain CNB1, stronger effect = lower value 1 | S. cerevisiae deletion strains, locus YKR001C, strain vps1, stronger effect = lower value 1.01 | S. cerevisiae deletion strains, locus YKR026C, strain gcn3, stronger effect = lower value 1.01 | S. cerevisiae deletion strains, locus YKR091W, strain srl3, stronger effect = lower value 1.01 | S. cerevisiae deletion strains, locus YLL001W, strain dnm1, stronger effect = lower value 0.989 | S. cerevisiae deletion strains, locus YLL026W, stronger effect = lower value 1.02 | S. cerevisiae deletion strains, locus YLL041C, strain sdh2, stronger effect = lower value 0.991 | S. cerevisiae deletion strains, locus YLR027C, strain aat2, stronger effect = lower value 1 | S. cerevisiae deletion strains, locus YLR039C, strain RIC1, stronger effect = lower value 0.983 | S. cerevisiae deletion strains, locus YLR058C, strain SHM2, stronger effect = lower value 0.973 | S. cerevisiae deletion strains, locus YLR102C, strain apc9, stronger effect = lower value 1 | S. cerevisiae deletion strains, locus YLR113W, strain HOG1, stronger effect = lower value 0.994 | S. cerevisiae deletion strains, locus YLR221C, strain rsa3, stronger effect = lower value 0.992 | S. cerevisiae deletion strains, locus YLR258W, strain gsy2, stronger effect = lower value 1.01 | S. cerevisiae deletion strains, locus YLR262C, strain YPT6 (second series), stronger effect = lower value 0.986 | S. cerevisiae deletion strains, locus YLR262C, strain YPT6, stronger effect = lower value 0.953 | S. cerevisiae deletion strains, locus YLR268W, strain sec22, stronger effect = lower value 1 | S. cerevisiae deletion strains, locus YLR320W, strain mms22, stronger effect = lower value 0.961 | S. cerevisiae deletion strains, locus YLR330W, strain CHS5, stronger effect = lower value 0.991 | S. cerevisiae deletion strains, locus YLR342W, strain FKS1 (second series), stronger effect = lower value 1.01 | S. cerevisiae deletion strains, locus YLR342W, strain FKS1, stronger effect = lower value 0.995 | S. cerevisiae deletion strains, locus YLR357W, strain rsc2, stronger effect = lower value 1.01 | S. cerevisiae deletion strains, locus YLR370C, strain arc18, stronger effect = lower value 1 | S. cerevisiae deletion strains, locus YLR371W, strain rom2, stronger effect = lower value 0.999 | S. cerevisiae deletion strains, locus YLR384C, strain iki3, stronger effect = lower value 1.02 | S. cerevisiae deletion strains, locus YLR418C, strain cdc73, stronger effect = lower value 1.02 | S. cerevisiae deletion strains, locus YML016C, strain PPZ1, stronger effect = lower value 0.987 | S. cerevisiae deletion strains, locus YML032C, strain rad52, stronger effect = lower value 0.983 | S. cerevisiae deletion strains, locus YML120C, strain ndi1, stronger effect = lower value 1 | S. cerevisiae deletion strains, locus YML124C, strain tub3, stronger effect = lower value 0.994 | S. cerevisiae deletion strains, locus YMR058W, strain fet3, stronger effect = lower value 1.03 | S. cerevisiae deletion strains, locus YMR078C, strain ctf18, stronger effect = lower value 0.996 | S. cerevisiae deletion strains, locus YMR125W, strain sto1, stronger effect = lower value 1.02 | S. cerevisiae deletion strains, locus YMR129W, stronger effect = lower value 1 | S. cerevisiae deletion strains, locus YMR205C, strain PFK2, stronger effect = lower value 0.955 | S. cerevisiae deletion strains, locus YMR223W, strain ubp8, stronger effect = lower value 0.981 | S. cerevisiae deletion strains, locus YMR231W, strain pep5, stronger effect = lower value 1.01 | S. cerevisiae deletion strains, locus YMR263W, strain SAP30, stronger effect = lower value 0.984 | S. cerevisiae deletion strains, locus YMR307W, strain GAS1, stronger effect = lower value 1.01 and 0.99 | S. cerevisiae deletion strains, locus YNL067W, strain RPL9B, stronger effect = lower value 0.979 | S. cerevisiae deletion strains, locus YNL071W, strain lat1, stronger effect = lower value 1.01 | S. cerevisiae deletion strains, locus YNL128W, strain TEP1, stronger effect = lower value 0.986 | S. cerevisiae deletion strains, locus YNL153C, strain GIM3, stronger effect = lower value 0.983 | S. cerevisiae deletion strains, locus YNL175C, strain NOP13, stronger effect = lower value 1.04 | S. cerevisiae deletion strains, locus YNL183C, strain NPR1, stronger effect = lower value 0.953 | S. cerevisiae deletion strains, locus YNL197C, strain WHI3, stronger effect = lower value 1 | S. cerevisiae deletion strains, locus YNL209W, strain ssb2, stronger effect = lower value 1 | S. cerevisiae deletion strains, locus YNL224C, strain SQS1, stronger effect = lower value 1 | S. cerevisiae deletion strains, locus YNL233W, strain BNI4, stronger effect = lower value 0.99 | S. cerevisiae deletion strains, locus YNL248C, strain rpa49, stronger effect = lower value 1.02 | S. cerevisiae deletion strains, locus YNL250W, strain rad50, stronger effect = lower value 0.993 | S. cerevisiae deletion strains, locus YNL271C, strain bni1, stronger effect = lower value 0.995 | S. cerevisiae deletion strains, locus YNL298W, strain CLA4, stronger effect = lower value 1 | S. cerevisiae deletion strains, locus YNL307C, strain MCK1, stronger effect = lower value 0.996 | S. cerevisiae deletion strains, locus YNL322C, strain KRE1 (second series), stronger effect = lower value 1.03 | S. cerevisiae deletion strains, locus YNL322C, strain KRE1, stronger effect = lower value 0.985 | S. cerevisiae deletion strains, locus YNR049C, strain mso1, stronger effect = lower value 0.995 | S. cerevisiae deletion strains, locus YNR052C, strain pop2, stronger effect = lower value 0.995 | S. cerevisiae deletion strains, locus YOL006C, strain TOP1, stronger effect = lower value 0.981 | S. cerevisiae deletion strains, locus YOL012C, strain htz1 0.9 | S. cerevisiae deletion strains, locus YOL147C, strain pex11, stronger effect = lower value 0.992 | S. cerevisiae deletion strains, locus YOR001W, strain rrp6, stronger effect = lower value 0.971 | S. cerevisiae deletion strains, locus YOR061W, strain CKA2, stronger effect = lower value 0.968 | S. cerevisiae deletion strains, locus YOR069W, strain VPS5, stronger effect = lower value 0.997 | S. cerevisiae deletion strains, locus YOR070C, strain gyp1, stronger effect = lower value 1.01 | S. cerevisiae deletion strains, locus YOR080W, strain dia2, stronger effect = lower value 1 | S. cerevisiae deletion strains, locus YOR083W, strain WHI5 (second series), stronger effect = lower value 1.02 | S. cerevisiae deletion strains, locus YOR083W, strain WHI5, stronger effect = lower value 1.01 | S. cerevisiae deletion strains, locus YOR106W, strain vam3, stronger effect = lower value 1.04 | S. cerevisiae deletion strains, locus YOR136W, strain idh2, stronger effect = lower value 1 | S. cerevisiae deletion strains, locus YOR144C, strain elg1, stronger effect = lower value 0.997 | S. cerevisiae deletion strains, locus YOR184W, strain ser1, stronger effect = lower value 0.989 | S. cerevisiae deletion strains, locus YOR231W, strain MKK1, stronger effect = lower value 0.994 | S. cerevisiae deletion strains, locus YOR265W, strain rbl2, stronger effect = lower value 1 | S. cerevisiae deletion strains, locus YOR270C, strain vph1, stronger effect = lower value 1.01 | S. cerevisiae deletion strains, locus YOR290C, strain snf2, stronger effect = lower value 1.02 | S. cerevisiae deletion strains, locus YOR316C, strain cot1, stronger effect = lower value 0.993 | S. cerevisiae deletion strains, locus YPL051W, strain arl3, stronger effect = lower value 1.03 | S. cerevisiae deletion strains, locus YPL055C, strain LGE1, stronger effect = lower value 0.977 and 1.03 | S. cerevisiae deletion strains, locus YPL078C, strain atp4, stronger effect = lower value 1.03 | S. cerevisiae deletion strains, locus YPL106C, strain sse1, stronger effect = lower value 1.04 | S. cerevisiae deletion strains, locus YPL240C, strain hsp82, stronger effect = lower value 1 | S. cerevisiae deletion strains, locus YPL241C, strain CIN2, stronger effect = lower value 0.994 | S. cerevisiae deletion strains, locus YPL256C, strain CLN2, stronger effect = lower value 1 | S. cerevisiae deletion strains, locus YPR119W, strain clb2, stronger effect = lower value 0.991 | S. cerevisiae deletion strains, locus YPR141C, strain kar3, stronger effect = lower value 0.99 | S. cerevisiae deletion strains, locus YPR163C, strain tif3, stronger effect = lower value 0.999 | S. cerevisiae deletion strains, locus YPR167C, strain met16, stronger effect = lower value 1 | S. cerevisiae deletion strains, strain wtn01, stronger effect = lower value 0.994 | S. cerevisiae strains, strain wild type, stronger effect = lower value 0.993
